JMJD2A Tudor inh: JMJD2A Tudor domain (human) inhibition | Potency, µM (highest dose often 114 µM), without a hit: top-dose activity change, negative = inhibition, hits mostly inhibitors | O75164 | 4.4% of 390,000 active | AlphaScreen JMJD2A-Tudor / H3K4me3 peptide binding; further: potency means the concentration at half of the fitted maximal effect; on the % scale 0 is the no-effect control and ±100 the full control effect; nearly all actives have a fitted effect of over 50% in size
HP1b chromo inh: blocks HP1-beta chromodomain binding to methylated histone tails; Potency, µM (titrated, usually from 114 µM), for the others: at the top dose activity change, negative = inhibition, actives largely listed as inhibitors; AID 540317; 0.56% of 390,000 active; AlphaScreen HP1-beta / biotin-H3K9me3 peptide binding; P83916; further: potency means the concentration at half of the fitted maximal effect; nearly all actives have a fitted effect of over 70% in size
Target sequence (P83916 whole entry, looked up): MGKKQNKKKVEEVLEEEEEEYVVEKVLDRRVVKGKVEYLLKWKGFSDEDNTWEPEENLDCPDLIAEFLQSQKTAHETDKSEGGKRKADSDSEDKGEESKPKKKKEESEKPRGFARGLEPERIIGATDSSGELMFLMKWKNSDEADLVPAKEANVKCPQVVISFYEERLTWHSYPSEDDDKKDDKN
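AlphaScreen: HP1-beta (50 nM) preformed 30 min with biotin-H3(1-18)K9me3 peptide (50 nM) in PBS pH 7.4, 0.01% Tween-20. Compound added for 30 min at RT, then streptavidin donor/nickel chelate acceptor beads (10 ug/mL) for 30 min.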
CtBP-E1A blk: CtBP/E1A binding inhibition; activity change, % (no concentration beside the values); AlphaScreen GST-E1A/His-CtBP binding, 1536-well; stronger effect = lower value; AID 651724; 0.49% of 340,000 active; in the data active means activity change below about -65%; inconclusive means mostly about -30% to -63%; further: on the % scale 0 is the no-effect control and ±100 the full control effect
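Homogeneous bead-based format: GST-tagged E1A captured on glutathione donor beads, His-tagged CtBP on nickel acceptor beads; compounds precede bead addition by 2 h at 37 °C.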
G9a inh: G9a (human) methyltransferase inhibition; Q96KQ7; G9a H3K9 monomethylation, AlphaScreen, 2 h; Potency, µM (series often up to 102 µM), for inactives: top-dose activity, negative = inhibition, hits mostly inhibitors; 8.8% of 350,000 active; AID 504332; further: potency means the concentration at half of the fitted maximal effect; on the % scale 0 is the no-effect control and ±100 the full control effect; nearly all actives have a fitted effect of over 75% in size
Target sequence (Q96KQ7 913-1193 limits assumed): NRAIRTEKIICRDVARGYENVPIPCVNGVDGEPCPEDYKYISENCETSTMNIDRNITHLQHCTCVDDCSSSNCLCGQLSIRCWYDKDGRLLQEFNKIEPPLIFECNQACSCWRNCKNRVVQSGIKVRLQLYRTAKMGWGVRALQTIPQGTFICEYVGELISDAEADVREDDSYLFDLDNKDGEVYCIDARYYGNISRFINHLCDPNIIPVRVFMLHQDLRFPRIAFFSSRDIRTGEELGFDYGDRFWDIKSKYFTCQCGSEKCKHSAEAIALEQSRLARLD
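AlphaScreen read-out: biotin-H3K9 peptide (500 nM) methylation by 20 nM enzyme with 20 uM SAM, 2 h at room temperature after 15 min compound preincubation; anti-monomethyl H3K9 antibody plus donor/acceptor beads, 10 min dark.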
Six1-Eya2 blk: inhibitors of human Six1/Eya2 interaction; Q15475+O00167; AlphaScreen GST-Six1/His-Eya2 binding, biochemical; stronger effect = lower value; activity change, % (test concentration not listed); 0.56% of 360,000 active; AID 651725; in the data active means activity change below about -65%; inconclusive means mostly about -30% to -63%; further: on the % scale 0 is the no-effect control and ±100 the full control effect
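Six1/Eya2 binding was read as AlphaScreen signal after compounds were pinned into GST-Six1 plus His-tagged Eya2 (5X stock 250/500 nM) in pH 8.0 Tris/NaCl/TCEP buffer, beads added, then incubated 1 h, 37 C, dark.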
BAZ2B block: BAZ2B (human) inhibition. Q9UIF8. AlphaScreen BAZ2B-H3K14Ac peptide displacement. Potency, µM (highest dose often 114 µM), for inactives: at the highest dose activity change, negative = inhibition, most hits filed as inhibitors. 4.4% of 360,000 active; further: potency means the concentration at half of the fitted maximal effect; on the % scale 0 is the no-effect control and ±100 the full control effect; nearly all actives have a fitted effect of over 60% in size
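BAZ2B (50 nM) with biotin-H3(5-23)K14Ac peptide (50 nM) in PBS pH 7.4, 0.01% Tween-20, preformed 30 min, then compound 30 min at room temperature; top concentration 110uM. AlphaScreen streptavidin donor/nickel chelate acceptor beads (10 ug/mL final), 20 min dark, signal read.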
* marks the source's active call; other numbers are inactive results; ? = inconclusive; · = no result given; ! = not active in a repeat; [ ] = dose if it differs, or a comment. An excerpt weighted towards active compounds, which were near 10% of everything screened. Unless noted, the call rests on the fitted dose curve; in most records, active means well fitted inhibition curve with a large enough effect; inconclusive means small, poorly fitted or top-dose-only effect; inactive means no such curve, though single readings can be large or run the other way.

SMILES | JMJD2A Tudor inh | HP1b chromo inh | CtBP-E1A blk | G9a inh | Six1-Eya2 blk | BAZ2B block
O=C(Oc1ccccc1)N1CCC2(CCCN(Cc3ccccc3)C2)CC1 | · | · | · | -8%[12.7 µM] | · | ·
O=C1NC(=O)C(Nc2ccc(Cl)c(Cl)c2)C(=O)N1 | 32µM* | 13% | 10 | · | 16 | ·
CN1C(=O)N(C)C(=O)C2(Cc3cc(NC(=O)c4ccccc4)ccc3N3CCCC32)C1=O (centres undefined) | -23% | 45% | -5 | 32µM* | 0 | -18%
CC[n+]1c(/C=C/C=C/c2ccc(N(C)C)cc2)sc2ccccc21 | 50µM* | ? | 4 | 40µM* | 0 | 35µM*
O=c1[nH]c(=S)n(-c2cccc(C(F)(F)F)c2)c(O)c1C=NCCN1CCNCC1 | -13% | 47% | 4 | 11% | -6 | -8%
NC(=O)C[N+]1(CC#CC(O)(c2ccccc2)c2ccccc2)CCCC1 | 32µM* | 22% | -5 | 35µM* | 5 | -3%
Cn1c(=O)n(C)c2cc(CNCCc3ccccc3)ccc21 | -3% | 46% | · | -1%[59 µM] | · | -33%
C[C@@H]1CC[C@H]2[C@@H](C)C(=O)O[C@@H]3OC4(C)CC[C@@H]1[C@]32OO4 | · | · | · | 3%[59 µM] | · | ·
COc1ccc(OC)c(N2C(=O)/C(=C/c3ccco3)C(=O)NC2=S)c1 | 1.6µM* | 3.2µM* | -10 | 1.8µM* | -71* | 1.4µM*
O=c1c2ccccc2[se]n1-c1ccccc1 | 8.9µM* | ? | ? | 1.4µM*! | -8 | 1.4µM*
Oc1ccccc1O | 40µM* | ? | -19 | 1.8µM* | 14 | 6%
c1cnc(N2CC3(CCNCC3)C2)nc1 | · | · | · | 4%[12.7 µM] | · | ·
COc1ccc(CCN)cc1O | -3% | 47% | 2 | ? | -4 | ·
Cc1ccc2cc(C=C(C#N)C#N)c(Cl)nc2c1 | -34% | -8% | -3 | ? | -1 | -28%
CCN(CC)Cc1c[nH]c2ccccc12 | -30% | 1% | 8 | ? | -1 | ?
NC(CCP(=O)(O)O)C(=O)O (centres undefined) | · | · | · | -11%[59 µM] | · | ·
CCOC(=O)c1ccc(N2C(=O)CC(N3CCC(O)(c4ccc(Br)cc4)CC3)C2=O)cc1 (centres undefined) | -4% | 48% | 7 | 50µM* | -2 | 28%
CCN1C(=O)c2ccccc2Sc2ccc(NC(=O)c3ccc(C)c(F)c3)cc21 | ? | 25%[57 µM] | · | 2%[59 µM] | · | 1%
Cc1ccc(NC(=O)COC(=O)CCc2c[nH]c3ccccc23)cc1[N+](=O)[O-] | ? | -23% | ? | 40µM* | ? | ?
COc1ccccc1NS(=O)(=O)c1cc(NC(=O)c2ccc(Cl)nc2)ccc1N1CCCC1 | 56µM* | ? | 23 | · | -18 | ·
COc1ccc(/C=C2/C(=O)NC(=O)N(c3ccccc3)C2=O)cc1CN1C(=O)c2ccccc2C1=O | -35% | 20% | -1 | -111%[59 µM] | 7 | ?
CC(N)Cc1ccc(O)cc1 (centres undefined) | · | · | · | -34%[2.33 µM] | · | ·
CN1CCC2=C[C@H](O)[C@@H]3OC(=O)c4cc5c(cc4[C@H]3[C@H]21)OCO5 | · | · | · | 0%[21.5 µM] | · | ·
CC1=C2CC3C(CC=C4C[C@@H](O)CC[C@@]43C)[C@@H]2CC[C@]12O[C@@H]1C[C@H](C)CN[C@H]1[C@H]2C (some centres undefined) | · | · | · | -8%[59 µM] | · | ·
N#CC(C#N)=Cc1ccc(C=C(C#N)C#N)cc1 | -14% | 26% | -2 | 50µM* | -9 | -23%
CCCCn1c(O)c(/C=C2\C=Nc3ccccc32)c(=O)[nH]c1=O | -22% | 13% | -12 | 71µM* | -5 | -5%
COc1ccc(CCNC(=O)c2ccc3c(c2)CCN3S(=O)(=O)c2ccc(C)cc2)cc1OC | -27% | -14% | · | 5µM* | · | -17%
O=C1NC(=O)[C@]2(Cc3ccccc3N3CCN(c4ccccc4)CC32)C(=O)N1c1ccccc1 (some centres undefined) | ? | 14% | -11 | 3.2µM* | -18 | -31%
N#Cc1cccc(NC(=O)N2CC3(CCN(C(=O)Oc4ccccc4)CC3)C2)c1 | · | · | · | 11%[12.7 µM] | · | ·

Screens from PubChem.
